From PubChem BioAssay
Rows were chosen to be rich in hits. Some 8.2% of all compounds tested hit in one or more screens of this group.
ELG1 repair inh – ELG1-dependent DNA repair inhibition | Potency, µM (doses to about 46.1 µM), inactives show top-dose activity change, negative = inhibition, most hits filed as inhibitors | HEK293T ELG1-luciferase reporter, luminescence, 16 h; DNA damage induced by 5-fluorouridine | 2.3% of 330,000 active; note: % is set by controls: 0 for no effect and ±100 for the full control effect; nearly all actives have a fitted effect of over 55% in size
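Step one: seed 2,000 cells per well. Step two: pin-transfer compound or DMSO alongside 5-fluorouridine. Step three: incubate 16 hr, 37 °C, 5% CO2. Step four: add ONE-Glo, wait 30 min, read luminescence.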
KB-3-1 tox – KB-3-1 parental cell cytotoxicity; 1.4% of 400,000 active; KB-3-1 viability, CellTiter-Glo ATP luminescence, 72 h; AID 1347075; Potency, µM (titrated, usually from 46.1 µM), most hits filed as cytotoxic; note: % is set by controls: 0 for no effect and ±100 for the full control effect; nearly all actives have a fitted effect of over 60% in size
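KB-3-1 parental drug-naive adenocarcinoma cells in DMEM/10% FBS, incubated 72 h at 37 C with pin-transferred compounds across a concentration series. Viability by CellTiter-Glo luminescence; concentration-response curves fitted after normalization.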
MCF10A rereplic – induces DNA re-replication in MCF 10a normal breast cells | 2.9% of 350,000 active | MCF 10A DNA re-replication, Hoechst nuclear intensity, 48 h | Potency, µM (titrated, usually from 46.1 µM), for the others: at the highest dose activity, positive = re-replication, hits mostly activators | AID 624296; note: % of control where 0% means no effect; nearly all actives have a fitted effect of over 50% in size
KB-V1 cytotox – KB-V1 MDR subline cytotoxicity | Potency, µM (series often up to 46.1 µM), most hits filed as cytotoxic | 3.4% of 400,000 active | KB-V1 MDR cells viability, CellTiter-Glo, 72 h | AID 1347076; note: % is set by controls: 0 for no effect and ±100 for the full control effect; nearly all actives have a fitted effect of over 60% in size
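Cytotoxicity toward P-gp-expressing KB-V1 cells was determined as loss of CellTiter-Glo luminescence after 72 h at 37 degrees C. Compounds were tested in quantitative HTS format across a concentration range, with curves fitted to normalized data.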
SW480 rereplic – DNA re-replication induction in SW480 cells; AID 624297; Potency, µM (titrated, usually from 46.1 µM), inactives show top-dose re-replication activation, most hits filed as activators; SW480 DNA re-replication, Hoechst DNA content imaging, 48 h; 1.8% of 340,000 active; note: % of control where 0% means no effect; nearly all actives have a fitted effect of over 55% in size
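Cells (250 per well) received 23 nL compound or DMSO by pin tool and were kept 48 hr at 37 C, 5% CO2. Nuclei were then stained with Hoechst for 40 min and scanned for DNA content.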
An asterisk follows results filed as active. Calls come from the whole dose curve; as a rule, active = well fitted curve in the direction sought with a large enough effect; inconclusive = small, poorly fitted or top-dose-only effect, or another doubt; inactive = no such curve, though single readings can be large; an effect the other way counts as inactive or inconclusive. Potency is the fitted concentration of half-maximal effect.

How did Cc1ccc(Cn2c(SCC(=O)NCc3ccc(Cl)cc3)nc3ccsc3c2=O)cc1 do in these assays?
KB-3-1 tox: inactive; KB-V1 cytotox: inactive

How did COC(=O)c1sc(C(C)(C)C)cc1CS(=O)(=O)c1ccccn1 do in these assays?
ELG1 repair inh: 16µM*; KB-3-1 tox: inactive; MCF10A rereplic: 0%; KB-V1 cytotox: inconclusive; SW480 rereplic: -24%

What do the screens show for `O=C(CSc1ncnc2c1nnn2Cc1ccccc1)NC1CCCCC1`?
ELG1 repair inh: -8%; KB-3-1 tox: inactive; MCF10A rereplic: 23µM*; KB-V1 cytotox: inactive; SW480 rereplic: inconclusive

What do the screens show for `Cn1cc(/C=C/c2ccnc3ccccc23)c2ccccc21`?
KB-3-1 tox: inconclusive; KB-V1 cytotox: inactive

How did Cc1ccc(N2CC(c3nnc(Cc4ccc(F)cc4Cl)o3)CC2=O)cc1 (stereo unspecified) do in these assays?
KB-3-1 tox: inactive; KB-V1 cytotox: inactive

What do the screens show for `O=C(CCN1C(=O)/C(=C/c2ccccc2Cl)SC1=S)NCCCN1CCOCC1`?
ELG1 repair inh: 3%; KB-3-1 tox: 15µM*; MCF10A rereplic: -4%; KB-V1 cytotox: inactive; SW480 rereplic: inconclusive

How did Cc1cc2ccccc2n2c(SCC(=O)N3CCc4ccccc4C3)nnc12 do in these assays?
ELG1 repair inh: inconclusive; KB-3-1 tox: inactive; MCF10A rereplic: 19%; KB-V1 cytotox: inconclusive; SW480 rereplic: 2%

Results for C/C(Cl)=C/Cn1c(NCCN(C)C)nc2c1c(=O)n(C)c(=O)n2C ?
ELG1 repair inh: 2%; KB-3-1 tox: inactive; MCF10A rereplic: -1%; KB-V1 cytotox: inactive; SW480 rereplic: -5%

How did O=C(CCC(=O)OCC(=O)c1cccc([N+](=O)[O-])c1)NC1CCCCC1 do in these assays?
ELG1 repair inh: 0%; KB-3-1 tox: inactive; MCF10A rereplic: 3%; KB-V1 cytotox: inactive; SW480 rereplic: 2.6µM*

What do the screens show for `O=C(Nc1ccc(N2CCN(C(=O)c3ccc(Cl)cc3)CC2)cc1)c1cccs1`?
ELG1 repair inh: 3%; KB-3-1 tox: inactive; MCF10A rereplic: 16%; KB-V1 cytotox: inactive; SW480 rereplic: inconclusive

Results for CCCC(=O)NC(c1ccco1)c1cc(Cl)c2cccnc2c1O (stereo unspecified) ?
ELG1 repair inh: inconclusive; KB-3-1 tox: inactive; MCF10A rereplic: inconclusive; KB-V1 cytotox: inconclusive; SW480 rereplic: inconclusive

Results for c1ccc2c(c1)oc1c(-c3cccc4nccn34)cccc12 ?
KB-3-1 tox: inconclusive; KB-V1 cytotox: inactive

What do the screens show for `Cc1ccc(-c2csc(=S)n2CC(=O)OCC(=O)NCc2ccco2)cc1`?
ELG1 repair inh: inconclusive; KB-3-1 tox: inactive; MCF10A rereplic: inconclusive; KB-V1 cytotox: inconclusive; SW480 rereplic: -1%

Results for O=C(COCc1cc(-c2ccco2)on1)Nc1cccc(O)c1 ?
KB-3-1 tox: inactive; KB-V1 cytotox: inconclusive

What do the screens show for `CN(C)C1=NCCN1CCCC1CCCCC1`?
ELG1 repair inh: 2%; KB-3-1 tox: inactive; MCF10A rereplic: inconclusive; KB-V1 cytotox: inactive; SW480 rereplic: 23µM*

How did COc1c(O[C@@H]2O[C@H](CO)[C@@H](O)[C@H](O)[C@H]2O)cc2c(c1OC)-c1ccc(SC)c(=O)cc1C(NC(C)=O)CC2 (stereo partly specified) do in these assays?
ELG1 repair inh: 1%; KB-3-1 tox: inactive; MCF10A rereplic: -26%; KB-V1 cytotox: inactive; SW480 rereplic: inconclusive

What do the screens show for `Cc1noc(C)c1CSCC(=O)Nc1cccc(C(F)(F)F)c1`?
ELG1 repair inh: -2%; MCF10A rereplic: 18µM*; SW480 rereplic: -6%

What do the screens show for `COc1ccc2c(c1)c1ncn(CCN3CCCCC3)c(=O)c1n2C`?
ELG1 repair inh: 11%; KB-3-1 tox: inactive; MCF10A rereplic: 5%; KB-V1 cytotox: inactive; SW480 rereplic: 2%

What do the screens show for `Cc1cc(NN)nc(Cc2ccccc2)n1`?
ELG1 repair inh: 3%; KB-3-1 tox: inactive; MCF10A rereplic: 10%; KB-V1 cytotox: inactive; SW480 rereplic: -9%

Results for NC1=CC(=O)C(=O)c2ccccc21 ?
KB-3-1 tox: inactive; MCF10A rereplic: inconclusive; KB-V1 cytotox: inconclusive; SW480 rereplic: inconclusive

Results for c1ccc2oc(-c3[nH]ncc3CN3CCC(N4CCSCC4)CC3)cc2c1 ?
ELG1 repair inh: 0%; KB-3-1 tox: inactive; MCF10A rereplic: 23µM*; KB-V1 cytotox: inactive; SW480 rereplic: -6%

How did COc1ccc(OC)c(C(c2nnnn2C2CCCC2)N2CCc3ccccc3C2)c1 (stereo unspecified) do in these assays?
ELG1 repair inh: -19%; KB-3-1 tox: inconclusive; MCF10A rereplic: -1%; KB-V1 cytotox: 16µM*; SW480 rereplic: -3%

What do the screens show for `Cc1ccc(Nc2nc(CSc3nnc(-c4ccccc4C)n3C)cs2)cc1`?
ELG1 repair inh: inconclusive; KB-3-1 tox: inconclusive; MCF10A rereplic: inconclusive; KB-V1 cytotox: 6.5µM*; SW480 rereplic: -65%

How did COc1cccc(OC)c1C(=O)Nn1c(-c2cccc(C)c2)nc2ccccc2c1=O do in these assays?
ELG1 repair inh: 5%; KB-3-1 tox: inactive; MCF10A rereplic: 19%; KB-V1 cytotox: inactive; SW480 rereplic: 26%

What do the screens show for `COC(=O)c1c(N2C(=O)[C@H]3[C@@H](C2=O)[C@]2(C(=O)Nc4c(C)cc(C)cc42)N2CCC[C@@H]32)sc(C)c1C`?
ELG1 repair inh: -25%; KB-3-1 tox: inactive; MCF10A rereplic: 29%; KB-V1 cytotox: inactive; SW480 rereplic: 7%

How did O=C(CC(C(=O)O)c1ccc(Cl)cc1)c1ccccc1 (stereo unspecified) do in these assays?
ELG1 repair inh: 4%; KB-3-1 tox: inactive; MCF10A rereplic: 0%; KB-V1 cytotox: inactive; SW480 rereplic: -6%

Results for CC(C)c1ccc(NC(=O)c2ccc(F)c(S(=O)(=O)N3CCc4ccccc4C3)c2)cc1 ?
KB-3-1 tox: inactive; KB-V1 cytotox: inactive

What do the screens show for `COc1ccccc1NC(=O)CSc1nc(O)cc(=O)n1-c1ccccc1OC`?
ELG1 repair inh: 18%; KB-3-1 tox: inactive; MCF10A rereplic: 15µM*; KB-V1 cytotox: inactive; SW480 rereplic: 11%

How did CN(C)c1ccc(CC(=O)N2CCCC(c3cc(C(=O)Nc4ccc(F)c(Cl)c4)no3)C2)cc1 (stereo unspecified) do in these assays?
KB-3-1 tox: inconclusive; KB-V1 cytotox: 21µM*

What do the screens show for `COc1cc(SC)ccc1C(=O)Nc1ccc(Br)cn1`?
ELG1 repair inh: inconclusive; KB-3-1 tox: inconclusive; MCF10A rereplic: inconclusive; KB-V1 cytotox: 18µM*; SW480 rereplic: -2%

What do the screens show for `CCCCNc1c(-c2ccc(OC)c(SC3CCCCC3)c2)nc2cnccn12`?
ELG1 repair inh: inconclusive; KB-3-1 tox: inactive; MCF10A rereplic: 16µM*; KB-V1 cytotox: inactive; SW480 rereplic: inconclusive

How did CCOc1ccc2cc(C#N)c(SCC(=O)OCc3ccccc3)nc2c1 do in these assays?
KB-3-1 tox: inactive; KB-V1 cytotox: inactive
